Compounds with a hit are over-represented: about 19% of the library has one in this group of screens.
HT1080NT lethal: kills 2HG-producing HT-1080-NT fibrosarcoma cells; HT-1080-NT fibrosarcoma viability, CellTiter-Glo ATP luminescence, 48 h; 360,000 compounds, 1.6% hits; Potency, µM (series often up to 46.1 µM), for the others: top-dose activity, negative = less viability, usual class: cytotoxic; AID 686970;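 also: NT is the 2HG producing partner of a matched IDH1 knockdown line; potency is read from the fitted curve at half-maximal effect; 0% = DMSO-treated cells and -100% = media-only wells without cells; nearly all actives have a fitted effect of over 55% in size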
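Viability of the 2HG-overproducing fibrosarcoma line after 48 hours of compound exposure at 37 degrees C was determined by luminescence with CellTiter-Glo, and concentration-effect curves were then fitted and categorized.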
IL-1B inflam inh: blocks inflammasome-driven IL-1 beta release; activity change, % at 57.5 µM; THP-1 LPS/ATP IL-1B secretion, AlphaLISA, 16 h; stronger effect = lower value; AID 743279; 360,000 compounds, 4.7% hits; in the data active = activity change below about -50%; inconclusive = mostly about -30% to -49%
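THP-1 cells pretreated 1 hr with compounds (up to 57.5 uM final), then stimulated with LPS (250 ng/mL final) plus ATP (1.25 mM final); secreted IL-1B measured by AlphaLISA after 16 hr, decreased signal indicating inhibition.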
HT1080 IDH1KD tx: HT-1080 IDH1 knockdown cell toxicity (counter line); Potency, µM (doses to about 46.1 µM), for the others: at the top dose activity, negative = toxicity, most hits filed as cytotoxic; HT-1080 IDH1 knockdown viability, ATP luminescence, 48 h; 360,000 compounds, 2% hits;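 also: potency is read from the fitted curve at half-maximal effect; 0% = DMSO wells and -100% = cell-free medium wells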
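In this qHTS, HT-1080 cells depleted of IDH1 are exposed for 48 h at 37 °C to compound titrations. Toxicity is scored from CellTiter-Glo luminescence, with DMSO as full viability and medium alone as none.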
DT40 TDP1 no CPT: qHTS for Inhibitors of human tyrosyl-DNA phosphodiesterase 1 (TDP1): qHTS in cells in absence of CPT; 420,000 compounds, 15% hits; AID 686978, 2013; DT40 Tdp1-/- hTDP1 cells, no CPT, ATP luminescence, 48 h; Potency, µM (doses to about 46.2 µM), for the others: at the highest dose activity change, negative = growth inhibition, most hits filed as inhibitors; also: potency is read from the fitted curve at half-maximal effect; nearly all actives have a fitted effect of over 55% in size
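Readout: luminescence from CellTiter-Glo after 30 min in the dark at RT. Cells: DT40 Tdp1-/- with stable hTDP1, 400/well. Exposure: compounds alone, ≥48 hr, 37 °C.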
DT40 TDP1 CPT: growth inhibition of DT40 Tdp1-/-;hTDP1 cells with camptothecin (screen for TDP1 inhibitors) | chicken DT40 Tdp1-/-;hTDP1 cells + 20 nM CPT, ATP luminescence, 48 h | Potency, µM (top dose mostly 46.2 µM), for inactives: at the top dose activity change, negative = growth inhibition, usual class: inhibitors | 420,000 compounds, 12% hits; also: potency is read from the fitted curve at half-maximal effect; nearly all actives have a fitted effect of over 55% in size
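Chicken DT40 Tdp1-/- cells stably complemented with human TDP1 were seeded at 400 cells/well in medium containing 20 nM camptothecin, exposed to pin-transferred compounds, and grown at 37 °C for at least 48 hr. Viability was read as ATP luminescence.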
The depositor's hits bear a star; [ ] = remark or other dose. Unless noted, calls follow the shape of the dose curve; as a rule, active = well fitted curve in the direction sought with a large enough effect; inconclusive = small, poorly fitted or top-dose-only effect, or another doubt; inactive = no such curve, though single readings can be large; an effect the other way counts as inactive or inconclusive. Unless noted, % is scaled to controls: 0 for no effect and ±100 for the full control effect.

What do the screens show for `O=C(NCCc1ccc(Cl)cc1)c1ccc2c(c1)N(Cc1ccc(F)cc1Cl)C(=O)CS2`?
DT40 TDP1 no CPT: 6.5µM*; DT40 TDP1 CPT: inconclusive

How did CN1C(=O)C2(C(C#N)=C(N)Oc3c2oc(CO)cc3=O)c2ccccc21 (centres undefined) do in these assays?
HT1080NT lethal: -3%; IL-1B inflam inh: 1; HT1080 IDH1KD tx: 7%; DT40 TDP1 no CPT: 0%; DT40 TDP1 CPT: 8%

What do the screens show for `CCOc1ccc(CNC(=O)Cn2nc(C)n3nc(-c4ccccc4)cc3c2=O)cc1`?
HT1080NT lethal: 1%; IL-1B inflam inh: 14; HT1080 IDH1KD tx: 5%; DT40 TDP1 no CPT: -29%; DT40 TDP1 CPT: -25%

Results for COc1ccc(NC(=O)c2cc(C3CCCCN3C(=O)Cc3ccc(N(C)C)cc3)on2)c(C)c1 (centres undefined) ?
HT1080NT lethal: -14%; IL-1B inflam inh: -5; HT1080 IDH1KD tx: -2%; DT40 TDP1 no CPT: inconclusive; DT40 TDP1 CPT: 21µM*

Results for CCn1c(SCC(=O)Nc2cc(C)on2)nc2c([nH]c3ccccc32)c1=O ?
HT1080NT lethal: -5%; IL-1B inflam inh: inactive; HT1080 IDH1KD tx: -13%; DT40 TDP1 no CPT: 18µM*; DT40 TDP1 CPT: inconclusive

Results for COC(=O)[C@]12CCCCC=C1N(Cc1cccc3ccccc13)C(=O)[C@H](CC(=O)NCc1cccc3ccccc13)C2 ?
HT1080NT lethal: -14%; IL-1B inflam inh: -19; HT1080 IDH1KD tx: -16%; DT40 TDP1 no CPT: inconclusive; DT40 TDP1 CPT: inconclusive

What do the screens show for `COc1ccc(N2CC(NS(=O)(=O)c3cccs3)CC2=O)cc1` (centres undefined)?
HT1080NT lethal: 17%; IL-1B inflam inh: 22; HT1080 IDH1KD tx: 8%; DT40 TDP1 no CPT: 7%; DT40 TDP1 CPT: 14%

How did COc1cc(NC(=O)N2CCc3nc(Nc4cc(Cl)cc(Cl)c4)ncc3C2)cc(OC)c1OC do in these assays?
HT1080NT lethal: inconclusive; IL-1B inflam inh: inconclusive; HT1080 IDH1KD tx: inconclusive; DT40 TDP1 no CPT: inconclusive; DT40 TDP1 CPT: 23µM*

Results for COc1ccc(CC(=O)NCc2nc3cccnc3n2Cc2ccc(F)cc2)cc1OC ?
DT40 TDP1 no CPT: inconclusive; DT40 TDP1 CPT: -30%

What do the screens show for `COc1cc(OC)cc(C(=O)NCC(=O)NCCN2C(=O)S/C(=C\c3ccccc3Cl)C2=O)c1`?
HT1080NT lethal: -1%; IL-1B inflam inh: -10; HT1080 IDH1KD tx: -8%; DT40 TDP1 no CPT: inconclusive; DT40 TDP1 CPT: inconclusive

How did COc1cccc(CNC(=O)C2CCN(S(=O)(=O)c3c(C)noc3/C=C/c3cccs3)CC2)c1 do in these assays?
DT40 TDP1 no CPT: 23µM*; DT40 TDP1 CPT: inconclusive

What do the screens show for `CCc1ccc(CN(C)Cc2nc(COc3ccccc3)no2)nc1`?
HT1080NT lethal: -11%; IL-1B inflam inh: 19; HT1080 IDH1KD tx: 1%; DT40 TDP1 no CPT: -9%; DT40 TDP1 CPT: 4%

What do the screens show for `CCOc1ccc(NC(=O)CN(C)C(=O)CCCOc2ccc(Br)cc2)cc1OCC`?
HT1080NT lethal: -4%; IL-1B inflam inh: -7; HT1080 IDH1KD tx: -13%; DT40 TDP1 no CPT: inconclusive; DT40 TDP1 CPT: 18µM*

Results for Cc1cccc(C#CC2=CC(=O)CC(C)(C)C2)c1 ?
HT1080NT lethal: 16%; HT1080 IDH1KD tx: 0%; DT40 TDP1 no CPT: 10µM*; DT40 TDP1 CPT: 16µM*

How did COc1cc(OC)c(NC(=O)c2cn(C)c(=O)c3cc(OC)c(OC)cc23)cc1Cl do in these assays?
DT40 TDP1 no CPT: -14%; DT40 TDP1 CPT: -9%

Results for C/C(=N\Nc1ncc(Cl)cc1Cl)c1ccccn1 ?
HT1080NT lethal: inconclusive; IL-1B inflam inh: 0; HT1080 IDH1KD tx: 0.23µM*; DT40 TDP1 no CPT: 0.026µM*; DT40 TDP1 CPT: 18µM*

Results for Cc1cc(OCC(F)(F)C(F)(F)C(F)(F)C(F)F)nc(N)n1 ?
HT1080NT lethal: 10%; IL-1B inflam inh: 11; HT1080 IDH1KD tx: 5%; DT40 TDP1 no CPT: -19%; DT40 TDP1 CPT: -15%

Results for Cc1cc(C(c2nnnn2Cc2ccccc2)N2CCOCC2)c(C)n1-c1ccc2c(c1)OCO2 (centres undefined) ?
HT1080NT lethal: inconclusive; IL-1B inflam inh: -97*; HT1080 IDH1KD tx: 10µM*; DT40 TDP1 no CPT: 16µM*; DT40 TDP1 CPT: inconclusive

What do the screens show for `O=C(Nc1ccncc1)c1ccc(Cl)c(S(=O)(=O)N2CCc3ccccc32)c1`?
HT1080NT lethal: inconclusive; IL-1B inflam inh: inconclusive; HT1080 IDH1KD tx: inconclusive; DT40 TDP1 no CPT: 7.3µM*; DT40 TDP1 CPT: 9.2µM*

What do the screens show for `Cc1cc(Br)ccc1NC(=O)CN(C)C(=O)c1cc(S(=O)(=O)N(C)C)ccc1N1CCCC1`?
HT1080NT lethal: 1%; IL-1B inflam inh: -2; HT1080 IDH1KD tx: 6%; DT40 TDP1 no CPT: inconclusive; DT40 TDP1 CPT: -26%

Results for CCCNC(=O)c1c(NC(=O)C2COc3ccccc3O2)sc2c1CCCC2 (centres undefined) ?
HT1080NT lethal: inconclusive; IL-1B inflam inh: 18; HT1080 IDH1KD tx: 9%; DT40 TDP1 no CPT: inconclusive; DT40 TDP1 CPT: 12µM*

Results for O=C(COc1ccc(Cl)cc1)NNC(=O)c1ccc2c(=O)n3c(nc2c1)CCC3 ?
HT1080NT lethal: 5%; IL-1B inflam inh: 11; HT1080 IDH1KD tx: 3%; DT40 TDP1 no CPT: 0%; DT40 TDP1 CPT: -17%

Results for Cc1cc(=O)[nH]c(N/N=C/c2cc(C)n(CC(F)(F)F)c2C)n1 ?
HT1080NT lethal: -18%; IL-1B inflam inh: 10; HT1080 IDH1KD tx: -6%; DT40 TDP1 no CPT: 7.3µM*; DT40 TDP1 CPT: 8.2µM*

How did O=C(N/N=C/c1[nH]c2ccccc2c1Cl)c1cccc(Br)c1 do in these assays?
HT1080NT lethal: -7%; IL-1B inflam inh: -84*; HT1080 IDH1KD tx: -1%; DT40 TDP1 no CPT: inconclusive; DT40 TDP1 CPT: 4%

What do the screens show for `Cc1noc(C)c1C(=O)OCC(=O)N1CCc2ccccc21`?
HT1080NT lethal: 1%; IL-1B inflam inh: -9; HT1080 IDH1KD tx: 1%; DT40 TDP1 no CPT: -5%; DT40 TDP1 CPT: -15%

What do the screens show for `O=C(NCCOCCn1c(=O)oc2ccccc21)Nc1ccc(F)cc1`?
DT40 TDP1 no CPT: inconclusive; DT40 TDP1 CPT: 16µM*

Results for CN1C(=O)c2ccc(NC(=O)C3CC3)cc2C1=O ?
HT1080NT lethal: 5%; IL-1B inflam inh: -11; HT1080 IDH1KD tx: 1%; DT40 TDP1 no CPT: 25%; DT40 TDP1 CPT: -14%

Assay outcomes: PubChem, National Center for Advancing Translational Sciences (NCATS)
